Pf growth 96h: Primary qHTS for delayed death inhibitors of the malarial parasite plastid, 96 hour incubation; Potency, µM (series often up to 28.7 µM), actives largely listed as inhibitors; AID 504834, 2011; P. falciparum luciferase reporter growth, 96 h; 6.9% of 320,000 active; active means well fitted inhibition curve with a large enough effect; inconclusive means small, poorly fitted or top-dose-only effect, or another doubt; inactive means no such curve, though single readings can be large or run the other way
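Delayed-death screen, second-generation endpoint: infected erythrocytes, 2% hematocrit, 0.05% parasitemia final; 96 hours at 37 C, 5% CO2; luciferase detection reagent; luminescence decrease equals reduced growth.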
SARS PLpro yeast: qHTS of Yeast-based Assay for SARS-CoV PLP | S. cerevisiae expressing SARS-CoV PLpro, growth rescue | Potency, µM (top dose mostly 32.9 µM), usual class: activators | 0.19% of 330,000 active | AID 485353, 2010; further: nearly all actives have a fitted effect of over 55% in size
Shiga toxin inh: A qHTS for Small Molecule Inhibitors of Shiga Toxin; 9.2% of 290,000 active; inhibition, % at 38.7 µM; AID 2315, 2010; Vero cells, Shiga toxin protein synthesis inhibition reporter; in the data active means inhibition mostly above about 28%, no sharp cut-off; inactive means mostly below about 43%
NS1 function inh: qHTS Assay for Inhibitors of Influenza NS1 Protein Function | AID 2326, 2010 | Potency, µM (series often up to 46.1 µM) | 0.4% of 270,000 active; further: actives are rising curves; nearly all actives have a fitted effect of over 50% in size
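A cell-based growth assay was used: compounds that relieve NS1-induced slow growth of budding yeast raise OD600. Assay medium was yeast nitrogen base with ammonium sulphate and -URA supplement, pH 6.0, with 2% galactose.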
Pf growth 48h: Primary qHTS for delayed death inhibitors of the malarial parasite plastid, 48 hour incubation; P. falciparum luciferase growth in erythrocytes, 48 h; Potency, µM (highest dose often 28.7 µM), most hits filed as inhibitors; 5.9% of 310,000 active; AID 504832, 2011; active means well fitted inhibition curve with a large enough effect; inconclusive means small, poorly fitted or top-dose-only effect, or another doubt; inactive means no such curve, though single readings can be large or run the other way
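Luminescence readout; reporter = integrated firefly luciferase in P. falciparum. RBC culture at 2% hematocrit, 0.1% parasitemia final, 37 C/5% CO2; decreased signal taken as growth inhibition.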
CHX counter: Cycloheximide Counterscreen for Small Molecule Inhibitors of Shiga Toxin; max response, %; 12% of 300,000 active; cell reporter, cycloheximide protein synthesis inhibition counterscreen; in the data active means max response mostly above about 13%, no sharp cut-off; inactive means mostly below about 14%; further: read at 38.3 µM for the half of the compounds with a filed dose
Flu NS1 inh: Assay for Inhibitors of Influenza NS1 Protein Function: Hit Validation; activity change, negative = inhibition, % at 32.9 µM; 1,400 tested, under 10 active; shares compounds with NS1 function inh; influenza NS1 function cell assay, 15-point titration
PR8 titer: Assay for Inhibitors of Influenza NS1 Protein Function: Influenza virus replication assay in MDCK cells infected with virus A/PR/8/34; shares compounds with NS1 function inh; MDCK infected influenza A/PR/8/34, virus titer TCID50; hits give low values; virus titer (log TCID50), log10 TCID50 at 5 µM; 30% of 95 active; AID 504647, 2011; call rule not given here
Large screens that a line does not name were inactive (follow-up assays come after a bar, where shown). An excerpt weighted towards active compounds, which were near 21% of everything screened. Unless noted, the call rests on the fitted dose curve.

COc1cccc(NS(=O)(=O)c2ccc3[nH]cc(C(=O)NCCC(C)C)c(=O)c3c2)c1	NS1 function inh 4.5µM, Pf growth 48h 9.3µM | Flu NS1 inh inactive
Cc1ccc(NC(=O)C2CCCN(S(=O)(=O)c3cnc[nH]3)C2)c(Br)c1 (stereo not drawn)	NS1 function inh 2µM | Flu NS1 inh inactive
O=c1c2[nH]c3ccccc3c2ncn1CCC1=CCCCC1	none
Cc1cc(C(=O)OCC(=O)NC(C)c2ccc(F)cc2)c(C)o1 (stereo not drawn)	Pf growth 96h inconclusive, Pf growth 48h inconclusive (no result: Shiga toxin inh, NS1 function inh, CHX counter)
O=C1N=C(N2CCc3ccccc3C2)S/C1=C\c1cccc(O)c1	Pf growth 96h inconclusive, NS1 function inh inconclusive | Flu NS1 inh inconclusive
Nc1nonc1-n1nnc(C(=O)N/N=C/c2ccccc2Br)c1CN1CCCC1	Pf growth 96h inconclusive
COc1ccc(/C=C(\NC(=O)c2ccco2)C(=O)Nc2ccc(C(C)=O)cc2)cc1	Pf growth 96h inconclusive
CCC/C(=N/NC(=O)c1ccc2c(c1)OCO2)c1cccs1	Pf growth 96h inconclusive, Shiga toxin inh 89, NS1 function inh inconclusive, CHX counter 96 | Flu NS1 inh inactive
C/C(=N\NC(=O)c1ccc(N/N=C(\C)c2ccncc2)cc1)c1ccncc1	Pf growth 96h inconclusive (no result: NS1 function inh)
N/N=c1\sc2ccccc2n1-c1ccccc1	NS1 function inh 11.2µM | Flu NS1 inh inactive | PR8 titer inactive
O=C(CSc1nnc(-c2c[nH]c3ccccc23)o1)N1c2ccccc2CCc2ccccc21	NS1 function inh 4µM, Pf growth 48h inconclusive | Flu NS1 inh inconclusive
COc1ccc2c(c1)c(C(=O)O)c(C)n2CCc1ccc(OC)c(OC)c1	NS1 function inh 6.3µM, Pf growth 48h inconclusive (no result: Shiga toxin inh) | Flu NS1 inh inactive
COc1ccccc1CCNC(=O)Nc1cccc([N+](=O)[O-])c1	none
CCOC(=O)N1CCN(C(=O)CCC(=O)N2CCOc3ccc(C)cc32)CC1	Pf growth 96h inconclusive, NS1 function inh 5.6µM, Pf growth 48h inconclusive | Flu NS1 inh inactive
CC1CC(C)CN(CCCNC(=O)c2ccc3c(c2)ncn3C2CCCC2)C1 (stereo not drawn)	Pf growth 96h 10.4µM, NS1 function inh inconclusive, Pf growth 48h inconclusive | Flu NS1 inh inactive
Cc1cc2ccccc2n1CCNC(=O)c1ccc(S(=O)(=O)N2CCCCC2)cc1	Pf growth 96h 1.65µM, NS1 function inh 11.2µM, Pf growth 48h 2.08µM | Flu NS1 inh inactive
COc1ccc(S(=O)(=O)N2CCN(C(=O)C3CC3)CC2)cc1	Pf growth 96h inconclusive, NS1 function inh inconclusive | Flu NS1 inh inactive
NC(=O)COn1c(SCC(N)=O)nc2ccccc2c1=O	none
Cc1cc2nc3c(=O)n(C4CCCCC4)c(=O)[nH]c3nc2cc1N	Pf growth 96h inconclusive, NS1 function inh 7.9µM | Flu NS1 inh inactive
C=CCn1c(SCC(=O)NC2CCCC2)nc2scc(-c3ccco3)c2c1=O	Pf growth 48h inconclusive
CCCCCCn1c(-c2ccco2)nc2oc3cc(OC)ccc3c(=O)c2c1=O	Pf growth 96h inconclusive, NS1 function inh 13µM, Pf growth 48h 5.2µM | Flu NS1 inh inactive
Cc1c(C(=O)NCCS(=O)(=O)N2CCN(c3ccccc3F)CC2)cccc1[N+](=O)[O-]	none
Cc1cc(C(=O)Nc2ccon2)c(C)o1	Pf growth 96h inconclusive (no result: NS1 function inh)
O=[N+]([O-])c1ccc(Nc2ccccc2F)nc1	none
O=C(Nc1nnc(S(=O)(=O)N2CCN(c3ccc(F)cc3)CC2)s1)c1ccccc1	NS1 function inh 2.24µM | Flu NS1 inh inactive
O=[N+]([O-])c1ccccc1S(=O)(=O)Oc1ccccc1/C=N/n1cnnc1	Pf growth 96h 1.9µM, NS1 function inh 20µM | Flu NS1 inh inactive
C=CCN1C(=O)CS/C1=C(\C#N)S(=O)(=O)c1ccc(C)cc1	NS1 function inh 1.6µM, Pf growth 48h inconclusive | Flu NS1 inh inactive
O=S(=O)(Nc1ccc(N2CCCCC2)cc1)c1ccccc1	NS1 function inh inconclusive, CHX counter 18 | Flu NS1 inh inconclusive
COc1ccc(-c2c(C(F)(F)F)oc3cc(OCC(=O)Nc4ccccc4C(F)(F)F)ccc3c2=O)cc1OC	Pf growth 96h inconclusive, SARS PLpro yeast inconclusive, Pf growth 48h inconclusive
CCOc1ccc(OCC)c(NC(=O)C2CCCN(c3ncccn3)C2)c1 (stereo not drawn)	none
O=C(Nc1cc(S(=O)(=O)N2CCCCC2)ccc1N1CCOCC1)c1ccc(F)cc1	Pf growth 96h inconclusive, Pf growth 48h inconclusive (no result: Shiga toxin inh, NS1 function inh, CHX counter)
CCC(=O)c1cn(/C(=C\C(=O)OC(C)(C)C)CCC(OC)OC)cc1CC	Pf growth 96h inconclusive, Pf growth 48h inconclusive (no result: Shiga toxin inh, NS1 function inh, CHX counter)
CC1(C)Cc2c(c(-c3ccccc3)nc3[nH][nH]c(=O)c23)CO1	none (no result: Pf growth 96h)
CN(CC(=O)N1CCOCC1)S(=O)(=O)c1ccc2ccccc2c1	Pf growth 96h inconclusive (no result: Shiga toxin inh)
Cc1ccnc(NC(=O)c2ccc(Cl)c(NC(=O)CCc3ccccc3)c2)c1	Pf growth 96h inconclusive
CC(=O)c1ccc(NC(=O)c2ccc(C)c(S(=O)(=O)N3CCOCC3)c2)cc1	Pf growth 48h inconclusive
CCOC(=O)c1cc(C#N)c(N2CCN(c3ccc(OC)cc3)CC2)[nH]c1=O	none (no result: NS1 function inh)
CN(CC(=O)Nc1ccccc1Cl)C(=O)COC(=O)c1ccc(-c2ccc(O)cc2)cc1	none (no result: Pf growth 96h, Shiga toxin inh, NS1 function inh, Pf growth 48h, CHX counter)
CCOC(=O)C1=C(COC(=O)Cc2c(F)cccc2Cl)NC(=O)NC1C (stereo not drawn)	none (no result: Shiga toxin inh, NS1 function inh, CHX counter)
Cc1nn(Cc2ccccc2Cl)c(Cl)c1C(=O)OCC(=O)NC(=O)NC1CCCCC1	NS1 function inh 22.4µM | Flu NS1 inh inactive
CC[C@H]1[C@@H]2C=C[C@@H]3[C@H]4C/C=C\C(=O)NCCC[C@@H]5NC(=O)C(=C5O)C(=O)CC[C@@H]4C[C@@H]3[C@H]2C[C@H]1C	none (no result: Pf growth 96h, SARS PLpro yeast, NS1 function inh, Pf growth 48h)
COc1ccccc1NS(=O)(=O)c1cccc(C(=O)N/N=C/c2c(C)nn(-c3ccccc3)c2N2CCCC2)c1	Pf growth 96h inconclusive, NS1 function inh 11µM, Pf growth 48h inconclusive | Flu NS1 inh inactive
O=C(CC1CCCCC1)NCCS(=O)(=O)N1CCN(c2ccccc2)CC1	none (no result: Shiga toxin inh, NS1 function inh, CHX counter)
CC1=NN(C(C#N)c2c(C)nn(Cc3ccccc3)c2C)C(C)(C)C1 (stereo not drawn)	none
Nc1nc(Cl)cc(Sc2ccc3ccccc3c2)n1	none
CCCC(c1nnnn1CCC(C)C)N1CCC(C(N)=O)CC1 (stereo not drawn)	Pf growth 96h 9.3µM, NS1 function inh 1.1µM, Pf growth 48h 12µM | Flu NS1 inh inactive
